Data taken from article PMC5700166.
Changes are numbered by the printed parent chain.

Legend:
Assay in all cases: protein-binding microarray (PBM); PBM: ~300 nM protein, 6 mM HEPES pH 7.8, 80 mM KCl, 0.5 mM EDTA, 0.5 mM EGTA, 6% glycerol, 35 ng/ul poly-dIdC, 1% milk, 1 h, room temperature; Ap Aiptasia and Nv Nematostella (sea anemones) / Co Capsaspora / Aq Amphimedon (sponge) / Dm Drosophila / Hu human; RHD is the Rel homology domain; high values mean tight binding
Conditions in all cases: dsDNA, one strand shown
[1] = molecular target: T1, GST-Ap-NF-kB RHD (Exaiptasia pallida (Aiptasia), UniProt A0A913YAJ5 2-422)
T1 sequence: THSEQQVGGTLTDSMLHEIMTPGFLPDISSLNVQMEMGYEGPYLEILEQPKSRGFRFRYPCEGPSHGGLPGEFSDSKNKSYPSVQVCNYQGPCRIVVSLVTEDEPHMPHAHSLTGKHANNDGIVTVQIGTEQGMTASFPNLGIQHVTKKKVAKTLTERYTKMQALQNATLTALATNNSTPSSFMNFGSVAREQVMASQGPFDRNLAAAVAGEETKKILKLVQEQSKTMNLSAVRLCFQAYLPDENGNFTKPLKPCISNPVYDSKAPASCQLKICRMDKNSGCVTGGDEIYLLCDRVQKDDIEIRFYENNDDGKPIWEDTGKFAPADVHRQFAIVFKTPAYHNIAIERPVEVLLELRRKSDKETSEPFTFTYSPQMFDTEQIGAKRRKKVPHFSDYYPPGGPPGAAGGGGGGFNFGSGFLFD

[2] = molecular target: T2, GST-Nv-NF-kB (Cys allele) (Nematostella vectensis, UniProt E5G601 2-411)
T2 sequence: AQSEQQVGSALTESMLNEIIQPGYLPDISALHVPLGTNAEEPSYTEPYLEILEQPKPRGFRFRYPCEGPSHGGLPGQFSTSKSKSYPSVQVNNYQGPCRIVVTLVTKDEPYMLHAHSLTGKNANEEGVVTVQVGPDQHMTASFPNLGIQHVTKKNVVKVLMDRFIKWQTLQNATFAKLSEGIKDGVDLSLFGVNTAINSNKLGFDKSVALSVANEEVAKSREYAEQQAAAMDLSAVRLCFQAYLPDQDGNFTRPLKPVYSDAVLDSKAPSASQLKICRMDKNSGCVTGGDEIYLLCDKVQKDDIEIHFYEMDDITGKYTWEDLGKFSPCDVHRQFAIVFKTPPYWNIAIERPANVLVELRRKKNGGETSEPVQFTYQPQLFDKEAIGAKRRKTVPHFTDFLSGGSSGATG

[3] = molecular target: T3, GST-Nv-NF-kB (Ser allele) (Nematostella vectensis, UniProt A7UNT2 2-411)
T3 sequence: T2 sequence with Q21R, C66S, S207N, E215Q, V217A, E225K, A268E, D399E

[4] = molecular target: T4, GST-Co-NF-kB (Capsaspora owczarzaki, UniProt F1ARL5 200-546)
T4 sequence: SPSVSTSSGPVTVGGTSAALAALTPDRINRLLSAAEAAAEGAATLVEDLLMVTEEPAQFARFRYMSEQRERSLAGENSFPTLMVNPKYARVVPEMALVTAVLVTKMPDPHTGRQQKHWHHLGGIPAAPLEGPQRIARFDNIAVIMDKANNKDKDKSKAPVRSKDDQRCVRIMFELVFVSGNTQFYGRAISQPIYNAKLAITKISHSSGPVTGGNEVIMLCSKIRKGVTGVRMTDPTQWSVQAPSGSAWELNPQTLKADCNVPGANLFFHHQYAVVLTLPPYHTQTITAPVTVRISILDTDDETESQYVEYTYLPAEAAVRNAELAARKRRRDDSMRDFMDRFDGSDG

[5] = molecular target: T5, GST-Dm-Relish (Drosophila melanogaster, UniProt Q94527 99-473)
T5 sequence: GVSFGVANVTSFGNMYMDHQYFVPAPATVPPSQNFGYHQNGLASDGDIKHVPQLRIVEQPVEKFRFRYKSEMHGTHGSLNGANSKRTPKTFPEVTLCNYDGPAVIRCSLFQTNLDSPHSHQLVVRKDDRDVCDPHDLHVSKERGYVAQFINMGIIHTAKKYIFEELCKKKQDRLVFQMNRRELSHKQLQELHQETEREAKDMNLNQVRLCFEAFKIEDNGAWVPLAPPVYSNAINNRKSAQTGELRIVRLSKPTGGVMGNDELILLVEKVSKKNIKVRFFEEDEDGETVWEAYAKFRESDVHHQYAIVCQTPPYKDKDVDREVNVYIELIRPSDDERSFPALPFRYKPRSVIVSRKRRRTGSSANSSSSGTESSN

[6] = molecular target: T6, GST-Aq-NF-kB (Amphimedon queenslandica, UniProt A9Y5G7 2-389)
T6 sequence: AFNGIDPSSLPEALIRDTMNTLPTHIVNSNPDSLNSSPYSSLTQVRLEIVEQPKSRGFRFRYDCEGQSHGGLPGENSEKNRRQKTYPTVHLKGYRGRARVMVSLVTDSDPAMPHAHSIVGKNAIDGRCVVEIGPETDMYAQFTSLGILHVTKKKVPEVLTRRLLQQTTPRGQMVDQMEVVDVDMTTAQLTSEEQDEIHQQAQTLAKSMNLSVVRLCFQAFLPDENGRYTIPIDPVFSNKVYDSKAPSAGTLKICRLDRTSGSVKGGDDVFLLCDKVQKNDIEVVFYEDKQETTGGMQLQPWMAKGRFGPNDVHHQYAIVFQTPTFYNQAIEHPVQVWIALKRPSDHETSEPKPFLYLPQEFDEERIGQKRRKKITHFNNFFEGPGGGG

[7] = molecular target: GST-Hu-p50 (Homo sapiens, UniProt P19838 7-356)
Chain of GST-Hu-p50 (P19838 7-356): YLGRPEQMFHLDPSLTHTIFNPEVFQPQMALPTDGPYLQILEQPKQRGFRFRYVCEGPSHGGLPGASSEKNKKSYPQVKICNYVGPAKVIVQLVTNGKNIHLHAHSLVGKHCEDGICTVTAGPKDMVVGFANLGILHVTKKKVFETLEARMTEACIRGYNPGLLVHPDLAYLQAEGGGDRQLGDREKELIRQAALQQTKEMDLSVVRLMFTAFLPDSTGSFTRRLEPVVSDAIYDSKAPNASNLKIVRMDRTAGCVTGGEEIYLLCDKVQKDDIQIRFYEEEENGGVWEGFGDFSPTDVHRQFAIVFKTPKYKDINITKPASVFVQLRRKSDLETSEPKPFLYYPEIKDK

Sequence	binding signal [1] [z-score]	binding signal [2] [z-score]	binding signal [3] [z-score]	binding signal [4] [z-score]	binding signal [5] [z-score]	binding signal [6] [z-score]	binding signal [7] [z-score]
CCGATTAACATCAGGAATTCCCCTGATGTTAATCGGGTCTTGATTCGCTTGACGCTGCTG	11.7	12.5	11.7	7.64	9.99	11.5	7.74
CCGATTAACATCAGGACAACCCCTGATGTTAATCGGGTCTTGATTCGCTTGACGCTGCTG	3.21	3.16	1.17	1.02	2.63	5.78	2.98
CCGATTAACATCAATTCCCCCCATGATGTTAATCGGGTCTTGATTCGCTTGACGCTGCTG	7.01	7.06	6.97	9.55	4.89	5.8	6.18
CCGATTAACATCAGGGAAGAACCTGATGTTAATCGGGTCTTGATTCGCTTGACGCTGCTG	2.43	3.52	3.35	1.42	8.73	5.54	2.83
CCGATTAACATCAGGGGGGGCAATGATGTTAATCGGGTCTTGATTCGCTTGACGCTGCTG	4.42	3.92	3.15	4.99	4.29	3.72	3.8
CCGATTAACATCAAGGGGGAGATTGATGTTAATCGGGTCTTGATTCGCTTGACGCTGCTG	6.99	6.09	7.57	7.21	3.01	5.27	7.18
CCGATTAACATCAAGAAAGTCCCTGATGTTAATCGGGTCTTGATTCGCTTGACGCTGCTG	7.56	8.86	8.7	1.38	7.13	6.74	6.05
CCGATTAACATCAAATAATACCCTGATGTTAATCGGGTCTTGATTCGCTTGACGCTGCTG	3.69	5.65	5.61	1.91	3.33	6.24	4.35
CCGATTAACATCAAGAAACCCCCTGATGTTAATCGGGTCTTGATTCGCTTGACGCTGCTG	9.53	8.55	9.47	3.31	10	7.67	7.53
CCGATTAACATCAGGGGTTTTTATGATGTTAATCGGGTCTTGATTCGCTTGACGCTGCTG	8.01	8.52	7.26	2.38	8.58	7.14	7.21
CCGATTAACATCAGGGAAGCCCCTGATGTTAATCGGGTCTTGATTCGCTTGACGCTGCTG	9.42	10.8	7.12	1.97	10.3	9.75	6.02
CCGATTAACATCAGAGTTTCCCCTGATGTTAATCGGGTCTTGATTCGCTTGACGCTGCTG	7.08	8.35	9.96	7.72	4.61	6.33	6.14
CCGATTAACATCAATAAACCCCCTGATGTTAATCGGGTCTTGATTCGCTTGACGCTGCTG	7.76	6.85	7.79	2.94	9.45	6.33	6.85
CCGATTAACATCACACAATCCCCTGATGTTAATCGGGTCTTGATTCGCTTGACGCTGCTG	6.64	6.65	8.71	2.94	3.98	4.86	5.87
CCGATTAACATCAGGAAATCCCCTGATGTTAATCGGGTCTTGATTCGCTTGACGCTGCTG	10.8	12.1	12.5	4.46	10.3	10.9	8.31
CCGATTAACATCAGGGGTAAATATGATGTTAATCGGGTCTTGATTCGCTTGACGCTGCTG	2.7	3.39	3.87	7.48	1.66	3.06	3.84
CCGATTAACATCAATTTTTCCCGTGATGTTAATCGGGTCTTGATTCGCTTGACGCTGCTG	3.39	4.95	6.62	6.5	2.16	4.56	3.66
CCGATTAACATCAAGGGGAAAACTGATGTTAATCGGGTCTTGATTCGCTTGACGCTGCTG	7.51	8.85	11	8	5.32	6.55	6.9
CCGATTAACATCAAAGTCCCGGGTGATGTTAATCGGGTCTTGATTCGCTTGACGCTGCTG	4.32	3.61	3.64	1.85	4.38	3.49	3.83
CCGATTAACATCAGGGGATGTTATGATGTTAATCGGGTCTTGATTCGCTTGACGCTGCTG	5.57	6.43	7.06	3.17	5.86	5.53	5.29
CCGATTAACATCAGGGAAATCACTGATGTTAATCGGGTCTTGATTCGCTTGACGCTGCTG	3.41	4.78	4.63	2.62	8.27	5.99	4.18
CCGATTAACATCAGGGGAAAGACTGATGTTAATCGGGTCTTGATTCGCTTGACGCTGCTG	4.98	6.57	7.06	4.97	6.16	5.51	4.9
CCGATTAACATCAGGGGATACACTGATGTTAATCGGGTCTTGATTCGCTTGACGCTGCTG	4.44	4.02	5.34	3.62	5.84	4.05	3.83
